Hit rate of the full screen: of about 2,400 compounds, about 750 (31%) were called active. This is one part of the list. A number with no mark means an inactive call.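 The calls were made as follows: active = median signal gain over dofetilide-blocked control wells reaching their mean plus 3 SD, so readout 1 at least 0; inactive = the rest.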

For the assay, the target named is Voltage-gated inwardly rectifying potassium channel KCNH2 (Homo sapiens) (UniProt Q12809). As to the kind of experiment: modulators restoring hERG flux under dofetilide – cell-based, thallium flux, duplicate retest, dofetilide IC70, confirmation (AID 1835). To be noted: hERG cell line, FluxOR thallium flux, dofetilide-blocked; at 10 µM; hits give high values. (In general: hERG is a cardiac potassium channel; its block is linked to QT prolongation.)
Chain of Voltage-gated inwardly rectifying potassium channel KCNH2 (Homo sapiens) (Q12809 whole entry, looked up): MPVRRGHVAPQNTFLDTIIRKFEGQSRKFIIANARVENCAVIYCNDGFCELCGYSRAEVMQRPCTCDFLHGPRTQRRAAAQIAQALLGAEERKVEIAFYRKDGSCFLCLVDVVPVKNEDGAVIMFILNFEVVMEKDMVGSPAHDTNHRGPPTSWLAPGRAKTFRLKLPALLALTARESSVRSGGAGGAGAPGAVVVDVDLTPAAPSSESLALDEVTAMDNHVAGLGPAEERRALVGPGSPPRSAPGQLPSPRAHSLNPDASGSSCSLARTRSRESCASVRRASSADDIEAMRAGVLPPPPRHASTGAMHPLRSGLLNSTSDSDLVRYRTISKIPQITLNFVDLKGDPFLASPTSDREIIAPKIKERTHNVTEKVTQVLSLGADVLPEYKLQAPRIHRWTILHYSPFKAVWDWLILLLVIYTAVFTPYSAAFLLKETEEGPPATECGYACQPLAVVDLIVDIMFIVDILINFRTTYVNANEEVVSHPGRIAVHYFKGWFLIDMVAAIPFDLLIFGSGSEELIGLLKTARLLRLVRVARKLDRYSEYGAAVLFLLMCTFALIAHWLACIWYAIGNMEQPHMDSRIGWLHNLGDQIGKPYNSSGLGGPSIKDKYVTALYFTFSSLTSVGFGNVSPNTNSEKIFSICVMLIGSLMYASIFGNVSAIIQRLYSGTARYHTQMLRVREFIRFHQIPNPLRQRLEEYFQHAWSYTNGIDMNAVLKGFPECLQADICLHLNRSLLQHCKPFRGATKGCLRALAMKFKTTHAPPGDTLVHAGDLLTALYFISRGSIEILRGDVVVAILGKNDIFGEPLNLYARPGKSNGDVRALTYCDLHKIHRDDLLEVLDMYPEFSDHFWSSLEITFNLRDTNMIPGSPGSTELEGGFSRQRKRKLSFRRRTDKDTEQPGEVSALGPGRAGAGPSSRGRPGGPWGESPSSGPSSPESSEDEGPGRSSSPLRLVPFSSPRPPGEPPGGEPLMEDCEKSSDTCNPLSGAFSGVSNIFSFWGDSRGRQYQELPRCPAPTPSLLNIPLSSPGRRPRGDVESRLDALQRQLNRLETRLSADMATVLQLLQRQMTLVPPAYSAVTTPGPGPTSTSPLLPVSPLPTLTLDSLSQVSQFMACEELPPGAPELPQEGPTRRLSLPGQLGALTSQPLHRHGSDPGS
As for `COc1ccc(C(=O)NC(=S)NCCO)cc1Br`, the activity increase over dofetilide control, less the hit threshold is -17%.
In the case of `Cc1ccc(/C=C/C(=O)c2ccccc(=O)c2O)cc1C`, the activity increase over dofetilide control, less the hit threshold was 8% (active).
Consider `Cc1ccc(/C=N/Nc2nc(C(C)(C)C)cs2)o1`, for which the activity increase over dofetilide control, less the hit threshold was -17%.
In the case of `N=C1S/C(=C\c2ccc(-c3cccc(Cl)c3)o2)C(=O)N1c1nccs1` it was 50% (active); in that of `O=c1c2ccccc2[nH]c(=S)n1CCc1ccccc1`, 20% (active); in that of `CCOC(=O)N1CCN(C(=O)CCn2c(=S)[nH]c3ccsc3c2=O)CC1`, -6%.
Consider `CN(c1cccc(NS(=O)(=O)c2cccc([N+](=O)[O-])c2)c1)S(C)(=O)=O`, for which the activity increase over dofetilide control, less the hit threshold was -19%.
`COc1ccc(NC(=S)NC(=O)c2ccc(Br)o2)cc1`: the activity increase over dofetilide control, less the hit threshold was 13% (active).
In the case of `O=C(NC(=S)Nc1cccc(C(F)(F)F)c1)c1csnn1` it was 102% (active); in that of `CC(C)Nc1nc(SCC(N)=O)nc(N2CCOCC2)n1`, -12%.
`CSc1ccccc1-n1nnnc1SCC(=O)Nc1cc(C)ccc1C`: the activity increase over dofetilide control, less the hit threshold was -30%.
Consider `Cn1c(=S)[nH]c2sc3c(c2c1=O)CCC(C(C)(C)C)C3` (stereo unspecified), for which the activity increase over dofetilide control, less the hit threshold was 59% (active).
In the case of `S=C(Nc1ccccc1)Nc1nc2ccccc2n1CCOc1ccccc1` it was -9%; in that of `Oc1c(Cl)cc(Cl)cc1/C=N/c1ncn[nH]1`, 15% (active).
For `CSc1nc2c(c(=O)[nH]1)C(c1ccc(Cl)cc1)CC(=O)N2` (stereo unspecified), the activity increase over dofetilide control, less the hit threshold is 113% (active).
Regarding `CCCCn1nnc(NC(=O)Cc2ccc(Cl)cc2)n1`, the activity increase over dofetilide control, less the hit threshold is -3%.
For `Cc1cc(F)c(F)c(C(=O)N2CCOCC2)c1`, the activity increase over dofetilide control, less the hit threshold is -17%.
As for `CCc1ccc(C(C)NC(=O)c2ccc(F)cc2)cc1` (stereo unspecified), the activity increase over dofetilide control, less the hit threshold was 4% (active).
`O=C1c2ccccc2C(=O)N1Cc1cc(-c2ccccc2Cl)no1`: the activity increase over dofetilide control, less the hit threshold was -7%.
As to `CNC(=O)c1cc(C(=O)c2ccc(F)cc2C(F)(F)F)c[nH]1`, the activity increase over dofetilide control, less the hit threshold is -7%.
Turning to `O=c1c([N+](=O)[O-])c(N2CCCCC2)c2ccccc2n1-c1ccccc1`, the activity increase over dofetilide control, less the hit threshold is -18%.
On to `CCOC(=O)N/N=C/C=C/c1ccccc1[N+](=O)[O-]`, for which the activity increase over dofetilide control, less the hit threshold is 4% (active).
In the case of `S=C(NCc1ccco1)N1CCN(c2nc(-c3ccccc3)cs2)CC1` it was -13%; in that of `Cc1ccc(S(=O)(=O)N2C(=O)/C(=C3\SC(=S)NC3=O)c3ccccc32)cc1`, -6%; in that of `S=C(NCCc1ccccc1)NCCN1CCOCC1`, -10%.
In the case of `COc1ccccc1-n1c(CCC(=O)O)ccc1-c1ccccc1` it was -12%; in that of `S=c1nc(C2CCCCC2)[nH]c2ccccc12`, 4% (active).
Take `COc1ccc2nc(NC(=S)NC(=O)c3ccco3)sc2c1`: the activity increase over dofetilide control, less the hit threshold is 2% (active).
For the compound `Cc1ccc(C(C)C)cc1S(=O)(=O)NC1CC(C)(C)NC(C)(C)C1`, the activity increase over dofetilide control, less the hit threshold was -15%.
As for `COc1ccc(C(=O)CC(=O)C(=O)Nc2ccccc2)cc1`, the activity increase over dofetilide control, less the hit threshold was 5% (active).
In the case of `Cc1ccc2[nH]cc(CCNC(=O)/C=C/c3ccco3)c2c1` it was -14%.
Consider `CCOc1ccc(NC(=S)NC(=O)c2ccco2)cc1`, for which the activity increase over dofetilide control, less the hit threshold is 10% (active).
In the case of `O=C(O)CC1S/C(=N/N=C/c2ccc(-c3ccccc3[N+](=O)[O-])o2)NC1=O` (stereo unspecified) it was -22%.
For the compound `O=C1Nc2ccc(Br)cc2C1Cc1ccccc1F` (stereo unspecified), the activity increase over dofetilide control, less the hit threshold was -17%.
As for `Cc1ccc(C(=C2C3C=CC2C2C(=O)NC(=O)C32)c2ccc(C)cc2)cc1` (stereo unspecified), the activity increase over dofetilide control, less the hit threshold is -15%.
For `CCN1C(=O)/C(=C\c2ccc(-c3cccc(C(=O)OC)c3)o2)SC1=Nc1ccc(C(=O)O)cc1`, the activity increase over dofetilide control, less the hit threshold was -3%.
In the case of `Brc1ccc(Nc2nc(-c3cccnc3)cs2)cc1`, the activity increase over dofetilide control, less the hit threshold was -12%.
On to `COC(=O)Nc1c(-c2ccccc2)nc2ccccn12`, for which the activity increase over dofetilide control, less the hit threshold is -4%.
`Cn1c(=S)[nH]c2scc(-c3cccs3)c2c1=O`: the activity increase over dofetilide control, less the hit threshold was 60% (active).
As to `Clc1ccc(N=NN2CCOCC2)cc1`, the activity increase over dofetilide control, less the hit threshold is -8%.
On to `CC(C)c1ccc(/C=N/n2c(COc3ccccc3)n[nH]c2=S)cc1`, for which the activity increase over dofetilide control, less the hit threshold was 3% (active).
In the case of `COc1ccc(CCn2c(S)nc3ccccc3c2=O)cc1` it was 6% (active); in that of `COC(=O)c1cc(-c2ccc(C)cc2)n[nH]1`, -17%; in that of `CCCN1C(=O)/C(=C/c2ccc(C)s2)NC1=S`, 71% (active).
In the case of `Cn1nc(C(F)(F)F)c(-c2ccc(Br)cc2)c1NC(=O)c1cccnc1`, the activity increase over dofetilide control, less the hit threshold was 6% (active).
On to `O=C(Nc1cccnc1)c1ccc(COc2cc(Cl)ccc2Cl)o1`, for which the activity increase over dofetilide control, less the hit threshold was 0% (active).
On to `N#Cc1cc(-c2ccccc2)nnc1Oc1ccccc1`, for which the activity increase over dofetilide control, less the hit threshold is -1%.
For `CCCN1CCC(NC(=O)CC2C(=O)NCCN2Cc2cccc(OC)c2)CC1` (stereo unspecified), the activity increase over dofetilide control, less the hit threshold is -6%.
Take `COc1ccc(CNC(=O)C(=O)c2cn(CC(=O)N3CCCC3)c3ccccc23)cc1`: the activity increase over dofetilide control, less the hit threshold was -21%.
For the compound `COc1cc(OC)cc(C(=O)OCC(=O)N(C)c2ccccc2)c1`, the activity increase over dofetilide control, less the hit threshold was -9%.
Consider `Cc1[nH]cnc1CSCCN`, for which the activity increase over dofetilide control, less the hit threshold was -2%.
In the case of `S=c1[nH]c(-c2ccccc2)cn1/N=C/c1cccc2ccccc12` it was 2% (active); in that of `Cc1ccc(C(C)C)c(OCc2n[nH]c(=S)o2)c1`, -4%; in that of `O=C(NCc1ccccc1)C(=O)Nc1nc(C23CC4CC(CC(C4)C2)C3)cs1`, 18% (active).
In the case of `COc1cc(NC(=O)CSc2ncnc3sc4c(c23)CCC(C)C4)c(C(=O)O)cc1OC` (stereo unspecified) it was 94% (active).
For the compound `COc1ccc(-c2cc(C(F)(F)F)nc(N3CCCCC3)n2)cc1OC`, the activity increase over dofetilide control, less the hit threshold is -19%.
Consider `Cc1cccc(NC(=O)COc2coc(CN3CCN(c4ccccc4)CC3)cc2=O)c1`, for which the activity increase over dofetilide control, less the hit threshold is -18%.
Take `Cc1[nH]n(-c2ccc(F)cc2)c(=O)c1/C=N/c1sc2c(c1C#N)CCCC2`: the activity increase over dofetilide control, less the hit threshold was 41% (active).
On to `COCc1cc(C)nc(OCC(=O)N/N=C/c2ccc(-c3cc([N+](=O)[O-])ccc3Cl)o2)c1C#N`, for which the activity increase over dofetilide control, less the hit threshold is -7%.
Turning to `CS(=O)(=O)N1CCN(c2ccccc2NC(=O)Nc2cccc(Cl)c2)CC1`, the activity increase over dofetilide control, less the hit threshold was -16%.
For the compound `COc1cc(Cl)cc(C(c2c(C(=O)O)[nH]c3ccccc23)c2c(C(=O)O)[nH]c3ccccc23)c1O`, the activity increase over dofetilide control, less the hit threshold was -20%.
Consider `CCc1nnc(NC(=O)c2cccc(S(=O)(=O)N3CCN(c4ccccc4)CC3)c2)s1`, for which the activity increase over dofetilide control, less the hit threshold was -17%.
For `COc1cc(NC(=O)c2ccccc2)c(OC)cc1NC(=O)Cc1ccc(Br)cc1`, the activity increase over dofetilide control, less the hit threshold is 12% (active).
Regarding `CCN(/N=C/c1ccc(Cl)cc1)c1cc(=O)n(C)c(=O)[nH]1`, the activity increase over dofetilide control, less the hit threshold was -20%.
`CN(C)c1ccc(NC(=O)CCCc2ccccc2)cc1`: the activity increase over dofetilide control, less the hit threshold was -19%.
For the compound `O=C(COc1ccccc1[N+](=O)[O-])Nc1cc(Cl)ccc1C(=O)O`, the activity increase over dofetilide control, less the hit threshold was -10%.
In the case of `Cc1ccc(-c2noc(CCC(=O)NC3CCCC3)n2)cc1` it was -7%; in that of `COCCn1cnc2c1c(=O)n(CC#N)c(=O)n2Cc1ccccc1`, -14%.
As to `CC(NC(=O)CCCn1cc([N+](=O)[O-])cn1)c1ccccc1` (stereo unspecified), the activity increase over dofetilide control, less the hit threshold is -14%.
As to `Cc1ccc(-c2nc(N)s[n+]2-c2ccccc2)cc1`, the activity increase over dofetilide control, less the hit threshold was 17% (active).
As for `COc1cc(Cl)c(C)cc1NC(=O)CSc1sc2c(O)cc(=O)[nH]c2c1C#N`, the activity increase over dofetilide control, less the hit threshold is 1% (active).
In the case of `Cc1cc(S(=O)(=O)Nc2ccc(C(=O)N3CCN(C(=O)c4ccco4)CC3)cc2)ccc1F` it was -13%.
Regarding `CSc1nc2c(c(=O)[nH]1)C(c1ccc(Br)cc1)CC(=O)N2` (stereo unspecified), the activity increase over dofetilide control, less the hit threshold is 25% (active).
In the case of `O=c1[nH]c(SCc2cccc(Cl)c2)nc2ccccc12` it was -14%; in that of `Cc1ccc(C(=O)Nc2nc(=O)n(C)s2)cc1`, -1%; in that of `CCNC(=O)NC1c2ccccc2CSc2ccccc21` (stereo unspecified), -19%.
On to `Cc1nc(NCCc2ccc(S(N)(=O)=O)cc2)c2c(C)c(C)sc2n1`, for which the activity increase over dofetilide control, less the hit threshold was 2% (active).
In the case of `COCCCNC(=O)CC(NS(=O)(=O)c1ccc(F)cc1)c1ccc(OC)cc1` (stereo unspecified) it was -1%.
For `Oc1c(Cl)cc(Cl)cc1C=Nc1ccc(Br)cc1`, the activity increase over dofetilide control, less the hit threshold was 8% (active).
Turning to `CCOc1cc(N2CCOCC2)c(OCC)cc1NC(=O)CCC1CCCC1`, the activity increase over dofetilide control, less the hit threshold is -11%.
On to `CCn1c(O)c(N=NC2=NC(=O)CS2)c2cc(C)ccc21`, for which the activity increase over dofetilide control, less the hit threshold is -10%.
For `O=C(Nc1nnc(-c2ccccc2)o1)c1ccc(Cl)cc1`, the activity increase over dofetilide control, less the hit threshold was -19%.
Turning to `CN(C)CCOC(=O)C1(c2ccccc2)CCCC1`, the activity increase over dofetilide control, less the hit threshold is -3%.
In the case of `CCOc1cccc(Nc2cc3n(c(=O)n2)CCc2cc(OC)c(OC)cc2-3)c1`, the activity increase over dofetilide control, less the hit threshold was -22%.
Take `O=C(CNCC1CCCO1)N1CCCCCC1` (stereo unspecified): the activity increase over dofetilide control, less the hit threshold was -11%.
`Cc1ccc(OCC(=O)Nn2cnc3ccccc32)cc1`: the activity increase over dofetilide control, less the hit threshold was -11%.
In the case of `COc1ccc(C(=O)N(CN2CCCC2=O)c2ccc(C)cc2)cc1` it was -1%.
Turning to `CSc1ccccc1C(=O)NCc1ccc(C)cc1`, the activity increase over dofetilide control, less the hit threshold is -16%.
In the case of `CCOC(=O)CN1C(=O)SC(Nc2ccc(C)cc2)C1=O` (stereo unspecified) it was -10%.
For the compound `COc1cc(NC(=O)c2cc(-c3cccnc3)nc3ccc(C)cc23)c(OC)cc1Cl`, the activity increase over dofetilide control, less the hit threshold was -17%.
As for `CC1CCN(S(=O)(=O)c2ccc3nc(N4CCN(c5ccccc5)CC4)ccc3c2)CC1`, the activity increase over dofetilide control, less the hit threshold is -22%.
On to `Cc1cc(C)c(Cn2c3ccccc3c3cnn(CC(=O)NCc4ccccn4)c(=O)c32)c(C)c1`, for which the activity increase over dofetilide control, less the hit threshold is -4%.
On to `CCn1c(=S)[nH]c2sc3c(c2c1=O)CCCC3`, for which the activity increase over dofetilide control, less the hit threshold is 27% (active).
Regarding `C=CCNC(=O)c1ccccc1NC(=O)COc1ccc(OC)cc1`, the activity increase over dofetilide control, less the hit threshold was -2%.
In the case of `CC1=NN(c2nc(-c3ccccc3)cs2)C(=O)C1N=Nc1ccccc1` (stereo unspecified) it was -31%.
Turning to `O=C(Nc1ccccc1C(=O)O)c1cccc(NC(=O)c2ccccc2Br)c1`, the activity increase over dofetilide control, less the hit threshold is -5%.
On to `O=C(NC(=S)N1CCCc2ccccc21)c1ccc(Br)cc1`, for which the activity increase over dofetilide control, less the hit threshold was 32% (active).
In the case of `O=C(Cc1cccs1)Nn1c(Cc2cccs2)nc2ccccc2c1=O` it was -7%; in that of `Cc1cc(C(=O)NNC2CC(=O)N(c3ccc4ccccc4c3)C2=O)c(C)o1` (stereo unspecified), -6%.
For the compound `N=C1S/C(=C\c2ccco2)C(=O)N1c1nccs1`, the activity increase over dofetilide control, less the hit threshold is -24%.
Turning to `O=c1c2cc(Br)ccc2nc(-c2ccccc2)n1O`, the activity increase over dofetilide control, less the hit threshold is 45% (active).

Values taken from PubChem BioAssay AID1835 (Johns Hopkins Ion Channel Center, 2009).
